Test results published in PubChem BioAssay (NCATS).
Records with an inconclusive call do not appear. Activity calls are given as the source filed them. The call rests on the fitted dose curve; in most records, active means well fitted inhibition curve with a large enough effect; inconclusive means small, poorly fitted or top-dose-only effect; inactive means flat fitted curve, though single readings scatter.

System: CP237
Test: qHTS profiling for inhibitors of Plasmodium falciparum proliferation (AID 504749);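 further: 0% = DMSO vehicle and full inhibition = artemisinin control; nearly all actives have a fitted effect of over 60% in size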
Settings: P. falciparum in erythrocytes, SYBR Green DNA, 72 h; series mostly up to 12.8 µM; activity, negative = inhibition: at the top concentration
Outline: (§1)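 Parasite proliferation within erythrocytes, 72 h exposure. Endpoint: SYBR Green I fluorescence after overnight lysis at room temperature. Controls: 0.29 uM artemisinin, DMSO.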

SMILES	activity, negative = inhibition
C[N+](C)(C)CC(O)CC(=O)O (stereo not drawn)	2.46% [at 28.7 µM] (inactive)
CN1CCCC[C@@H]1CCN1c2ccccc2Sc2ccc(S(C)=O)cc21 (stereo partly drawn)	-5.85% [at 28.7 µM] (inactive)
O=C(Cc1cccs1)NC1C(=O)N2C(C(=O)[O-])=C(C[n+]3ccccc3)CSC12 (stereo not drawn)	4.78% [at 28.7 µM] (inactive)
C[C@@H]1CCC[C@H](C)N1NC(=O)c1ccc(Cl)c(S(N)(=O)=O)c1	1.95% (inactive)
CC(C)N1CCN(c2ccc(OC[C@@H]3CO[C@@](Cn4cncn4)(c4ccc(Cl)cc4Cl)O3)cc2)CC1	-25.7% (inactive)

System: CP238
Test: as above
Settings: P. falciparum in erythrocytes, SYBR Green DNA, 72 h; series mostly up to 12.8 µM; activity, negative = inhibition: at the top concentration
Outline: as §1

SMILES	activity, negative = inhibition
C[N+](C)(C)CC(O)CC(=O)O (stereo not drawn)	5.06% [at 28.7 µM] (inactive)
CN1CCCC[C@@H]1CCN1c2ccccc2Sc2ccc(S(C)=O)cc21 (stereo partly drawn)	-2.75% [at 28.7 µM] (inactive)
O=C(Cc1cccs1)NC1C(=O)N2C(C(=O)[O-])=C(C[n+]3ccccc3)CSC12 (stereo not drawn)	10.5% [at 28.7 µM] (inactive)
C[C@@H]1CCC[C@H](C)N1NC(=O)c1ccc(Cl)c(S(N)(=O)=O)c1	8.07% (inactive)
CC(C)N1CCN(c2ccc(OC[C@@H]3CO[C@@](Cn4cncn4)(c4ccc(Cl)cc4Cl)O3)cc2)CC1	-7.03% (inactive)

System: CP247
Test: as above
Settings: P. falciparum in erythrocytes, SYBR Green DNA, 72 h; series mostly up to 12.8 µM; activity, negative = inhibition: at the top concentration
Outline: as §1

SMILES	activity, negative = inhibition
C[N+](C)(C)CC(O)CC(=O)O (stereo not drawn)	9.08% [at 28.7 µM] (inactive)
CN1CCCC[C@@H]1CCN1c2ccccc2Sc2ccc(S(C)=O)cc21 (stereo partly drawn)	-5.53% [at 28.7 µM] (inactive)
O=C(Cc1cccs1)NC1C(=O)N2C(C(=O)[O-])=C(C[n+]3ccccc3)CSC12 (stereo not drawn)	9.83% [at 28.7 µM] (inactive)
C[C@@H]1CCC[C@H](C)N1NC(=O)c1ccc(Cl)c(S(N)(=O)=O)c1	2.98% (inactive)
CC(C)N1CCN(c2ccc(OC[C@@H]3CO[C@@](Cn4cncn4)(c4ccc(Cl)cc4Cl)O3)cc2)CC1	-2.34% (inactive)

System: CP250
Test: as above
Settings: P. falciparum in erythrocytes, SYBR Green DNA, 72 h; series mostly up to 12.8 µM; activity, negative = inhibition: at the top concentration
Outline: as §1

SMILES	activity, negative = inhibition
C[N+](C)(C)CC(O)CC(=O)O (stereo not drawn)	4.94% [at 28.7 µM] (inactive)
CN1CCCC[C@@H]1CCN1c2ccccc2Sc2ccc(S(C)=O)cc21 (stereo partly drawn)	-13.2% [at 28.7 µM] (inactive)
O=C(Cc1cccs1)NC1C(=O)N2C(C(=O)[O-])=C(C[n+]3ccccc3)CSC12 (stereo not drawn)	5.25% [at 28.7 µM] (inactive)
CN(C)CC/C=C1\c2ccccc2CSc2ccccc21	-19% (inactive)
C[C@@H]1CCC[C@H](C)N1NC(=O)c1ccc(Cl)c(S(N)(=O)=O)c1	11.5% (inactive)
CC(C)N1CCN(c2ccc(OC[C@@H]3CO[C@@](Cn4cncn4)(c4ccc(Cl)cc4Cl)O3)cc2)CC1	-0.24% (inactive)

System: CP252
Test: as above
Settings: P. falciparum in erythrocytes, SYBR Green DNA, 72 h; series mostly up to 12.8 µM; activity, negative = inhibition: at the top concentration
Outline: as §1

SMILES	activity, negative = inhibition
C[N+](C)(C)CC(O)CC(=O)O (stereo not drawn)	0.404% [at 28.7 µM] (inactive)
CN1CCCC[C@@H]1CCN1c2ccccc2Sc2ccc(S(C)=O)cc21 (stereo partly drawn)	1.09% [at 28.7 µM] (inactive)
O=C(Cc1cccs1)NC1C(=O)N2C(C(=O)[O-])=C(C[n+]3ccccc3)CSC12 (stereo not drawn)	2.91% [at 28.7 µM] (inactive)
C[C@@H]1CCC[C@H](C)N1NC(=O)c1ccc(Cl)c(S(N)(=O)=O)c1	0.192% (inactive)
CC(C)N1CCN(c2ccc(OC[C@@H]3CO[C@@](Cn4cncn4)(c4ccc(Cl)cc4Cl)O3)cc2)CC1	-2.99% (inactive)

System: CP256
Test: as above
Settings: P. falciparum in erythrocytes, SYBR Green DNA, 72 h; series mostly up to 12.8 µM; activity, negative = inhibition: at the top concentration
Outline: as §1

SMILES	activity, negative = inhibition
C[N+](C)(C)CC(O)CC(=O)O (stereo not drawn)	7.25% [at 28.7 µM] (inactive)
CN1CCCC[C@@H]1CCN1c2ccccc2Sc2ccc(S(C)=O)cc21 (stereo partly drawn)	-0.984% [at 28.7 µM] (inactive)
O=C(Cc1cccs1)NC1C(=O)N2C(C(=O)[O-])=C(C[n+]3ccccc3)CSC12 (stereo not drawn)	8.28% [at 28.7 µM] (inactive)
CN(C)CC/C=C1\c2ccccc2CSc2ccccc21	-25.2% (inactive)
C[C@@H]1CCC[C@H](C)N1NC(=O)c1ccc(Cl)c(S(N)(=O)=O)c1	10.3% (inactive)
CC(C)N1CCN(c2ccc(OC[C@@H]3CO[C@@](Cn4cncn4)(c4ccc(Cl)cc4Cl)O3)cc2)CC1	15.8% (inactive)

System: CP260
Test: as above
Settings: P. falciparum in erythrocytes, SYBR Green DNA, 72 h; series mostly up to 12.8 µM; activity, negative = inhibition: at the top concentration
Outline: as §1

SMILES	activity, negative = inhibition
C[N+](C)(C)CC(O)CC(=O)O (stereo not drawn)	-5.15% [at 28.7 µM] (inactive)
CN1CCCC[C@@H]1CCN1c2ccccc2Sc2ccc(S(C)=O)cc21 (stereo partly drawn)	-16.6% [at 28.7 µM] (inactive)
O=C(Cc1cccs1)NC1C(=O)N2C(C(=O)[O-])=C(C[n+]3ccccc3)CSC12 (stereo not drawn)	7.49% [at 28.7 µM] (inactive)
C[C@@H]1CCC[C@H](C)N1NC(=O)c1ccc(Cl)c(S(N)(=O)=O)c1	4.7% (inactive)
CC(C)N1CCN(c2ccc(OC[C@@H]3CO[C@@](Cn4cncn4)(c4ccc(Cl)cc4Cl)O3)cc2)CC1	2.68% (inactive)

System: CP262
Test: as above
Settings: P. falciparum in erythrocytes, SYBR Green DNA, 72 h; series mostly up to 12.8 µM; activity, negative = inhibition: at the top concentration
Outline: as §1

SMILES	activity, negative = inhibition
C[N+](C)(C)CC(O)CC(=O)O (stereo not drawn)	7.93% [at 28.7 µM] (inactive)
CN1CCCC[C@@H]1CCN1c2ccccc2Sc2ccc(S(C)=O)cc21 (stereo partly drawn)	0% [at 28.7 µM] (inactive)
O=C(Cc1cccs1)NC1C(=O)N2C(C(=O)[O-])=C(C[n+]3ccccc3)CSC12 (stereo not drawn)	0% [at 28.7 µM] (inactive)
CN(C)CC/C=C1\c2ccccc2CSc2ccccc21	-3.92% (inactive)
C[C@@H]1CCC[C@H](C)N1NC(=O)c1ccc(Cl)c(S(N)(=O)=O)c1	-2.1% (inactive)
CC(C)N1CCN(c2ccc(OC[C@@H]3CO[C@@](Cn4cncn4)(c4ccc(Cl)cc4Cl)O3)cc2)CC1	16.7% (inactive)

System: CP265
Test: as above
Settings: P. falciparum in erythrocytes, SYBR Green DNA, 72 h; series mostly up to 12.8 µM; activity, negative = inhibition: at the top concentration
Outline: as §1

SMILES	activity, negative = inhibition
C[N+](C)(C)CC(O)CC(=O)O (stereo not drawn)	-5.61% [at 28.7 µM] (inactive)
CN1CCCC[C@@H]1CCN1c2ccccc2Sc2ccc(S(C)=O)cc21 (stereo partly drawn)	-1.73% [at 28.7 µM] (inactive)
O=C(Cc1cccs1)NC1C(=O)N2C(C(=O)[O-])=C(C[n+]3ccccc3)CSC12 (stereo not drawn)	0.371% [at 28.7 µM] (inactive)
C[C@@H]1CCC[C@H](C)N1NC(=O)c1ccc(Cl)c(S(N)(=O)=O)c1	-0.772% (inactive)
CC(C)N1CCN(c2ccc(OC[C@@H]3CO[C@@](Cn4cncn4)(c4ccc(Cl)cc4Cl)O3)cc2)CC1	0.995% (inactive)

System: CP266
Test: as above
Settings: P. falciparum in erythrocytes, SYBR Green DNA, 72 h; series mostly up to 28.7 µM; activity, negative = inhibition: at the top concentration
Outline: as §1

SMILES	activity, negative = inhibition
C[N+](C)(C)CC(O)CC(=O)O (stereo not drawn)	11.9% (inactive)
CN1CCCC[C@@H]1CCN1c2ccccc2Sc2ccc(S(C)=O)cc21 (stereo partly drawn)	-0.389% (inactive)
O=C(Cc1cccs1)NC1C(=O)N2C(C(=O)[O-])=C(C[n+]3ccccc3)CSC12 (stereo not drawn)	-0.0454% (inactive)
CN(C)CC/C=C1\c2ccccc2CSc2ccccc21	-3.21% [at 12.8 µM] (inactive)
C[C@@H]1CCC[C@H](C)N1NC(=O)c1ccc(Cl)c(S(N)(=O)=O)c1	8.84% [at 12.8 µM] (inactive)
